{
  "source": "PubChem BioAssay (EPA / NIEHS)",
  "note": "Activity calls are given as the source filed them. Rule for the calls: active = hit-call score of the fitted dose curve at least 0.9, where 1 is the maximum; inactive = score below 0.9.",
  "data": [
    {"test": "ATG_AP_2_CIS: Attagene CIS-FACTORIAL HepG2 Assay for human Activator Protein 2 (AP-2) (AID 2282932)", "details": "HepG2 AP-2 cis-reporter, Attagene transcription factor profiling; actives raise or lower the signal", "description": "ATG_CIS is a cell-based, multiplexed-readout assay that uses HepG2, a human liver cell line, with measurements taken at 24 hours after chemical dosing in a 24-well plate.ATG_AP_2_CIS is one of 52 assay component(s) measured or calculated from the ATG_CIS assay. It is designed to make measurements of mRNA induction, a form of inducible reporter, as detected with fluorescence intensity signals by Reverse transcription polymerase chain reaction (RT-PCR) and Capillary electrophoresis technology.Data from the assay component ATG_AP_2_CIS was analyzed into 1 assay endpoint. This assay endpoint, ATG_AP_2_CIS, was analyzed with bidirectional fitting relative to DMSO as the negative control and baseline of activity. Using a type of inducible reporter, measures of mRNA for gain or loss-of-signal activity can be used to understand the reporter gene at the transcription factor-level as they relate to the gene TFAP2A and TFAP2B and TFAP2D. Furthermore, this assay endpoint can be referred to as a primary readout, because this assay has produced multiple assay endpoints where this one serves a reporter gene function. To generalize the intended target to other relatable targets, this assay endpoint is annotated to the dna binding intended target family, where the subfamily is basic helix-turn-helix leucine zipper.\nHuman liver HepG2 cells are transiently transfected with multiple reporter transcription units (MRTUs) in 6-well plates using FuGene 6 reagent (Roche; 3 ml FuGene/1 mg DNA). The MRTU constructs are regulated by a cis-regulating element (promoter). […] A major difference between the CIS and TRANS system is that in CIS activities of endogenous TFs are measured, whereas the TRANS assay evaluates changes in activities of exogenous, chimeric NR-Gal4 proteins. […] At the end of 24 hour incubation, total RNA was isolated using TriZol reagent (Invitrogen). The isolated RNA is then reverse-transcribed using oligo(dT) primer and Mo-MLV reverse transcriptase (Invitrogen) with DNAse I (Ambion) treatment for 30 min. The one-tenth of the produced cDNA was amplified by PCR using Taq DNA polymerase (Invitrogen) and two reporter sequence-specific primers. The PCR products were fluorescently labeled by primer extension with 6-arboxyfluorescein (6-FAM) 5'-labeled reporter sequence-specific primer (2 min at 95 C, 20 s at 68 C and 10 min at 72 C) and these products were digested with 5U of HpaI (New England Biolabs) for 2h at 37 C. The fragments were purified using Qiaquick PCR columns (Qiagen), analyzed on an ABI 3130xL genetic analyzer (Applied Biosystems) with peak positions identified by using a set of X-rhodamine (ROX)-labeled MapMarker1000 molecular weight standards (BioVentures). The raw capillary electrophoresis data was processed using Attagraph software (Attagene).", "values": [
      {"smiles": "CCC(C)(C)c1ccc(O)cc1", "outcome": "inactive"},
      {"smiles": "CCOc1ccc(C(C)(C)COCc2cccc(Oc3ccccc3)c2)cc1", "outcome": "inactive"},
      {"smiles": "CCCCCCCc1ccc(O)cc1", "outcome": "inactive"},
      {"smiles": "Cc1ccc(C(=O)Cl)cc1", "outcome": "inactive"},
      {"smiles": "Nc1ccc2ccccc2c1", "outcome": "inactive"},
      {"smiles": "CCCCN(CC)C(=O)SCCC", "outcome": "inactive"},
      {"smiles": "Cc1ccc(N)cc1N", "outcome": "inactive"},
      {"smiles": "N#Cc1c(-c2ccc(Cl)cc2)[nH]c(C(F)(F)F)c1Br", "outcome": "inactive"},
      {"smiles": "c1ccc2c(c1)Nc1ccccc1S2", "outcome": "inactive"},
      {"smiles": "Cc1cccc(N)c1", "outcome": "inactive"},
      {"smiles": "OCC(F)(F)OC(F)(F)C(F)(F)OC(F)(F)C(F)(F)OC(F)(F)CO", "outcome": "inactive"},
      {"smiles": "CCOP(=S)(Oc1ccc([N+](=O)[O-])cc1)c1ccccc1", "note": "(stereo not given)", "outcome": "inactive"},
      {"smiles": "CCCCOCCOP(=O)(OCCOCCCC)OCCOCCCC", "outcome": "inactive"},
      {"smiles": "ClC(Cl)c1ccccc1", "outcome": "inactive"},
      {"smiles": "CCCN(CCC)c1c([N+](=O)[O-])cc(C(C)C)cc1[N+](=O)[O-]", "outcome": "inactive"},
      {"smiles": "CCCCC(CC)COC(=O)c1c(Br)c(Br)c(Br)c(Br)c1C(=O)OCC(CC)CCCC", "note": "(stereo not given)", "outcome": "inactive"},
      {"smiles": "CC(O)C(F)(F)C(F)(F)F", "note": "(stereo not given)", "outcome": "inactive"},
      {"smiles": "O=C(O)C(F)(F)C(F)(F)C(=O)O", "outcome": "inactive"},
      {"smiles": "c1cc2c3c(cccc3c1)CC2", "outcome": "inactive"},
      {"smiles": "CC(Cl)CN(C)C", "note": "(stereo not given)", "outcome": "inactive"},
      {"smiles": "CN(C)C(=O)Cl", "outcome": "inactive"},
      {"smiles": "c1ccc2c(c1)sc1ccccc12", "outcome": "inactive"},
      {"smiles": "CCCCN(CCCC)SN(C)C(=O)Oc1cccc2c1OC(C)(C)C2", "outcome": "inactive"},
      {"smiles": "N#C/C=C/c1ccccc1", "outcome": "inactive"},
      {"smiles": "CC(=O)c1ccc(-c2ccccc2)cc1", "outcome": "inactive"},
      {"smiles": "O=P(Oc1ccccc1)(Oc1ccccc1)Oc1ccccc1", "outcome": "inactive"},
      {"smiles": "Nc1ccc(Cl)cc1", "outcome": "inactive"},
      {"smiles": "CCOP(=O)(O)C(N)=O", "outcome": "inactive"},
      {"smiles": "O=C(O)C(F)(OC(F)(F)C(F)(F)C(F)(F)F)C(F)(F)F", "note": "(stereo not given)", "outcome": "inactive"},
      {"smiles": "COC(=O)C(F)(F)C(F)(F)OC(F)(C(F)(F)F)C(F)(F)OC(F)=C(F)F", "note": "(stereo not given)", "outcome": "inactive"},
      {"smiles": "CCCCC(CC)COP(=O)(Oc1ccccc1)Oc1ccccc1", "note": "(stereo not given)", "outcome": "inactive"},
      {"smiles": "ClC(Cl)(Cl)c1ccccc1", "outcome": "inactive"},
      {"smiles": "CC1=C(C(=O)Nc2ccccc2)S(=O)(=O)CCO1", "AC50": "18.1 µM (active)"},
      {"smiles": "O=NN1CCCC1", "outcome": "inactive"},
      {"smiles": "O=C(O)C(F)(F)OC(F)(F)C(F)(F)OC(F)(F)C(=O)O", "outcome": "inactive"},
      {"smiles": "C=C(C)C(=O)OCC1CO1", "note": "(stereo not given)", "outcome": "inactive"},
      {"smiles": "ClC1=C(Cl)C2(Cl)C3C(Cl)C(Cl)CC3C1(Cl)C2(Cl)Cl", "note": "(stereo not given)", "outcome": "inactive"},
      {"smiles": "CSC(C)(C)C=NO", "outcome": "inactive"},
      {"smiles": "O=[N+]([O-])c1ccc(Cl)c(Cl)c1", "outcome": "inactive"},
      {"smiles": "C/C(=N\\NC(=O)Nc1cc(F)cc(F)c1)c1ncccc1C(=O)O", "outcome": "inactive"}
    ]}
  ]
}
